Screening results from PubChem BioAssay.
Many of the other results were omitted from the sample, so hits are more common in it than they were.
nsP2pro inh = CHIKV nsP2 protease inhibition, primary qHTS | Q8JUX6 | FRET peptide cleavage, nsP2pro, fluorescence 1 h | Potency, µM (top dose mostly 24.9 µM), for inactives: at the top dose activity change, negative = inhibition, most hits filed as inhibitors | 1.1% of 31,000 active | AID 1964107; also: nearly all actives have a fitted effect of over 60% in size
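FRET cleavage of 2.5 uM peptide 2 by 150 nM CHIKV protease domain at pH 8.0 (Tris, Tween 20). Compounds at 7 concentrations (up to 25 uM) preincubated 15 min. Fluorescence read after 1 h at room temperature.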
nsP2 cell sec = secondary cell-based test for CHIKV nsP2 protease inhibitors; shares compounds with nsP2pro inh; Potency, µM (highest dose often 51.1 µM), inactives show at the highest dose activity change, negative = inhibition, actives largely listed as inhibitors; cell-based CHIKV nsP2 protease reporter assay; 10% of 450 active; also: nearly all actives have a fitted effect of over 70% in size
CHIKV NSP2 FL = inhibits full-length CHIKV NSP2 enzyme; 39% of 410 active; shares compounds with nsP2pro inh; Full-length CHIKV NSP2 protease enzymatic counterscreen; Potency, µM (top dose mostly 50.7 µM), inactives show at the top dose activity change, negative = inhibition, most hits filed as inhibitors; also: nearly all actives have a fitted effect of over 65% in size
Furin counter = selectivity counter-screen for CHIKV nsP2 protease inhibitors: human furin; Recombinant human furin enzymatic counterscreen, fluorogenic substrate; shares compounds with nsP2pro inh; Potency, µM (top dose mostly 50.6 µM), without a hit: at the highest dose activity change, negative = inhibition, usual class: inhibitors; AID 1964102; 6% of 410 active
NS23 peptide cs = selectivity test for CHIKV nsP2 protease inhibitors: endogenous NS2/3 peptide; shares compounds with nsP2pro inh; Purified CHIKV nsP2 protease, endogenous NS2/3 peptide cleavage; Potency, µM (doses to about 51 µM), for the others: at the top dose activity change, negative = inhibition, most hits filed as inhibitors; 34% of 410 active; AID 1964103; also: nearly all actives have a fitted effect of over 55% in size
Papain counter = papain protease inhibition, counterscreen for nsP2pro inhibitors. shares compounds with nsP2pro inh. purified papain protease activity, enzymatic inhibition. Potency, µM (doses to about 51 µM), without a hit: at the highest dose activity change, negative = inhibition, usual class: inhibitors. 5% of 410 active
nsP2pro conf qHTS = confirmation of CHIKV nsP2 protease inhibitors. shares compounds with nsP2pro inh. CHIKV nsP2 protease enzymatic activity, qHTS. Potency, µM (series often up to 25.5 µM), for inactives: at the top dose activity change, negative = inhibition, usual class: inhibitors. 43% of 410 active; also: nearly all actives have a fitted effect of over 75% in size
HCV NS3 4A cs = inhibits HCV NS3/4A protease in an nsP2pro selectivity counterscreen | Potency, µM (top dose mostly 50.9 µM), most hits filed as inhibitors | HCV NS3/4A protease biochemical counterscreen | shares compounds with nsP2pro inh | 20% of 410 active; also: nearly all actives have a fitted effect of over 55% in size
* marks the source's active call; other numbers are inactive results; [ ] = remark or other dose. Calls follow the shape of the full dose curve. % is scaled to controls: 0 for no effect and ±100 for the full control effect; potency is read from the fitted curve at half-maximal effect.

How did COc1ccc(-c2noc(-c3cccnc3NCc3ccco3)n2)cc1 do in these assays?
nsP2pro inh: inconclusive; nsP2 cell sec: -4.0%

What do the screens show for `O=C(O)C1=NOC2CN(Cc3cscn3)CC12` (stereo unspecified)?
nsP2pro inh: -12.4%[39.2 µM]

Results for Cc1ccc(S(=O)(=O)Nc2ccccc2C(=O)Nc2nccs2)cc1 ?
nsP2pro inh: inactive

What do the screens show for `Nc1c(-c2ccccc2)nc(Cl)c2c(O)n[nH]c(=O)c12`?
nsP2pro inh: 9.88µM*; nsP2 cell sec: -1.8%; CHIKV NSP2 FL: -4.5%; Furin counter: -7.2%; NS23 peptide cs: inactive; Papain counter: 24.1%; nsP2pro conf qHTS: -6.7%; HCV NS3 4A cs: inactive

Results for CC(=O)c1ccc2c(c1)N(CCCN1CCN(CCO)CC1)c1ccccc1S2 ?
nsP2pro inh: -8.8%

What do the screens show for `Cc1c(P(=S)(c2ccccc2)c2ccccc2)[n+]2ccccc2n1CCCCCc1ccccc1`?
nsP2pro inh: 1.2%

What do the screens show for `COc1ccc(C[C@H](NC(=O)[C@@]2(O)C[C@@H](O)[C@H](O)[C@@H](NS(=O)(=O)c3cccc(C(F)(F)F)c3)C2)C(N)=O)cc1`?
nsP2pro inh: inactive

How did CCN1C(=O)Cc2cc(C(=O)NCc3c(C)cc(C)cc3C)ccc21 do in these assays?
nsP2pro inh: -1.8%

How did CCOc1ccccc1C(=O)NCc1coc(-c2ccc(OC(F)F)c(OC(C)C)c2)n1 do in these assays?
nsP2pro inh: -7.5%

Results for COc1ccccc1C(=O)NC1CCN(c2ccnc3ccnn23)C1 (stereo unspecified) ?
nsP2pro inh: -4.8%[39.2 µM]

What do the screens show for `CC(=O)OC1CC(OC2C(O)CC(OC3C(O)CC(OC4CCC5(C)C(CCC6C5CCC5(C)C(C7=CC(=O)OC7)CCC65O)C4)OC3C)OC2C)OC(C)C1O` (stereo unspecified)?
nsP2pro inh: -7.3%

Results for Oc1cc2c(cc1CN1CCN(c3ncccn3)CC1)OCO2 ?
nsP2pro inh: 10µM*; nsP2 cell sec: -28.7%; CHIKV NSP2 FL: inconclusive; Furin counter: -3.9%; NS23 peptide cs: 16.3µM*; Papain counter: -3.4%; nsP2pro conf qHTS: 7.11µM*; HCV NS3 4A cs: inconclusive

What do the screens show for `COc1ccc(CCN2CC(NC(=O)Cn3ccc(C)n3)CC2=O)cc1` (stereo unspecified)?
nsP2pro inh: inactive

What do the screens show for `CC(C)=CCC[C@](C)(OC1OC(COC2OCC(O)C(O)C2O)C(O)C(O)C1O)[C@H]1CC[C@]2(C)[C@@H]1[C@H](O)C[C@@H]1[C@@]3(C)CC[C@H](OC4OC(CO)C(O)C(O)C4OC4OC(CO)C(O)C(O)C4O)C(C)(C)[C@@H]3CC[C@]12C` (stereo partly specified)?
nsP2pro inh: -11.6%[10 µM]

What do the screens show for `CCN(CC)CCNc1ccc(CO)c2sc3ccccc3c(=O)c12`?
nsP2pro inh: inconclusive; nsP2 cell sec: inconclusive; CHIKV NSP2 FL: -19.1%; Furin counter: -11.9%; NS23 peptide cs: inconclusive; Papain counter: -20.9%; nsP2pro conf qHTS: 66.3%; HCV NS3 4A cs: inactive

What do the screens show for `O=C1Nc2ccccc2CC12CCN(Cc1cccnc1)C2` (stereo unspecified)?
nsP2pro inh: -7.2%[39.2 µM]

How did CCOC(=O)Nc1ccc(NCc2c(C)cc(C)cc2C)cc1N do in these assays?
nsP2pro inh: inconclusive; nsP2 cell sec: inconclusive; CHIKV NSP2 FL: -2.2%; Furin counter: -9.0%; NS23 peptide cs: inconclusive; Papain counter: -14.8%; nsP2pro conf qHTS: -37.2%; HCV NS3 4A cs: inactive

Results for Cc1ccc(CNC(=O)c2nc(SCc3ccc(F)cc3)ncc2Cl)cc1 ?
nsP2pro inh: -3.5%

How did COc1ccc(CN2CCc3ncc(C(=O)NCc4ccc5c(c4)OCO5)n3CC2)cn1 do in these assays?
nsP2pro inh: inactive

What do the screens show for `CCOc1ccc(CCNC(=O)c2csc(Br)n2)cc1OCC`?
nsP2pro inh: -0.3%

How did CCOC(=O)c1[nH]c2c(c1C)CCC(c1ccco1)C2 (stereo unspecified) do in these assays?
nsP2pro inh: -1.6%

Results for COc1ccc(Cl)cc1CNCCSc1nnnn1-c1ccccc1 ?
nsP2pro inh: -30.4%

What do the screens show for `O=C(NCc1ccccc1-c1ccccc1C(=O)NCCc1ccccn1)OCc1ccccc1`?
nsP2pro inh: 1.1%

Results for Cc1noc([C@@H]2CN(Cc3ccc[nH]3)C[C@H]2CO)n1 ?
nsP2pro inh: inactive

What do the screens show for `Cc1cc(NC(=O)c2ccc(C)c(Nc3nccc(-c4cccnc4)n3)c2)cc(-n2cnc(C)c2)c1`?
nsP2pro inh: inactive

What do the screens show for `COc1cc(C)c(-c2nc(CN3CCOC(CCN)C3)c(C)o2)cc1C` (stereo unspecified)?
nsP2pro inh: -0.3%
